Values without a mark were called inactive.

One experiment relates to NHEM-hTERT. Description: cell viability relative to DMSO control (fraction of DMSO control); higher = less cytotoxic, active = 0.5 or less. The note with it: 1 µM; 120 h. The gist of the method: (§1)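 Three cell types were screened against 315 approved anti-cancer drugs from TargetMol, acoustically pre-spotted in 384-well plates at 1 µM in duplicate over 120 h: NHEM-hTERT immortalized melanocytes (2500/well), patient-derived Mel-DCC-11 and its resistant subline Mel-DCC-11-R (both 1500/well), all in 40 µl per well. The subline was tested alone and with 8 µM of its selecting drug. Viability, measured by luminescence, was normalised to vehicle controls and averaged across duplicates, with ATPlite 1step as the readout.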

In another experiment the test system is Mel-DCC-11-R. The experiment in a line: cell viability relative to DMSO control (fraction of DMSO control); higher = less cytotoxic, active = 0.8 or less. The note with it: 1 µM, 120 h. The method in brief:
as §1

As to `CC(=O)O[C@@]12CO[C@@H]1C[C@H](O)[C@@]1(C)C(=O)[C@H](O)C3=C(C)[C@@H](OC(=O)[C@H](O)[C@@H](NC(=O)OC(C)(C)C)c4ccccc4)C[C@@](O)([C@@H](OC(=O)c4ccccc4)[C@H]21)C3(C)C` [Docetaxel], the cell viability in the experiment on NHEM-hTERT is 0.707.
For the molecule `C.CCN(CC)CCCC(C)Nc1ccnc2cc(Cl)ccc12.O=P(O)(O)O.O=P(O)(O)O` (configuration not stated) [Chloroquine diphosphate], the cell viability in the experiment with NHEM-hTERT was 1.27; with Mel-DCC-11-R (vemurafenib co-treatment 0 µM), 0.913; with Mel-DCC-11-R (vemurafenib co-treatment 8 µM) it was 1.1.
Regarding `O=C(/C=C\n1cnc(-c2cc(C(F)(F)F)cc(C(F)(F)F)c2)n1)NNc1cnccn1` [Selinexor], the cell viability is 0.73 in the experiment on NHEM-hTERT, 1.59 with Mel-DCC-11-R (vemurafenib co-treatment 0 µM) and 0.678 (active) in the experiment on Mel-DCC-11-R (vemurafenib co-treatment 8 µM).
Consider `CCOC(N)=O` [Urethane], for which the results for the cell viability with NHEM-hTERT, in the experiment on Mel-DCC-11-R (vemurafenib co-treatment 0 µM) and in the experiment with Mel-DCC-11-R (vemurafenib co-treatment 8 µM) were 1.09, 0.987 and 1, respectively.
With `O=c1ccn([C@@H]2O[C@H](CO)[C@@H](O)[C@H]2O)c(=O)[nH]1` [Uridine], the cell viability in the experiment with NHEM-hTERT is 1.05; in the experiment with Mel-DCC-11-R (vemurafenib co-treatment 0 µM), 0.931; in the experiment on Mel-DCC-11-R (vemurafenib co-treatment 8 µM), 1.09.
On to `Nc1nc(=S)c2[nH]cnc2[nH]1` [Thioguanine], for which the results for the cell viability in the experiment on NHEM-hTERT, in the experiment on Mel-DCC-11-R (vemurafenib co-treatment 0 µM) and in the experiment with Mel-DCC-11-R (vemurafenib co-treatment 8 µM) were 1.06, 1.31 and 0.933, respectively.
Regarding `O=NN(CCCl)C(=O)NCCCl` [Carmustine], the figures for the cell viability in the experiment with NHEM-hTERT, with Mel-DCC-11-R (vemurafenib co-treatment 0 µM) and with Mel-DCC-11-R (vemurafenib co-treatment 8 µM) were 0.992, 0.987 and 1.02, respectively.
For `O=C(c1cc(Cc2n[nH]c(=O)c3ccccc23)ccc1F)N1CCN(C(=O)C2CC2)CC1` [Olaparib], the cell viability in the experiment with NHEM-hTERT is 0.988; in the experiment on Mel-DCC-11-R (vemurafenib co-treatment 0 µM), 1.09; with Mel-DCC-11-R (vemurafenib co-treatment 8 µM), 0.92.
As to `CC1(C)O[C@H]2CC(=O)OC[C@]23[C@H]2CC[C@@]4(C)[C@H](c5ccoc5)OC(=O)[C@H]5O[C@]54[C@]2(C)C(=O)C[C@@H]13` [Limonin], the figures for the cell viability in the experiment with NHEM-hTERT, with Mel-DCC-11-R (vemurafenib co-treatment 0 µM) and in the experiment with Mel-DCC-11-R (vemurafenib co-treatment 8 µM) were 1.21, 0.857 and 1.11, respectively.
Consider `NC(=O)N1CCC(CC(=O)N2CCC([C@H]3c4ncc(Br)cc4CCc4cc(Cl)cc(Br)c43)CC2)CC1` [Lonafarnib], for which the cell viability with NHEM-hTERT was 0.9; with Mel-DCC-11-R (vemurafenib co-treatment 0 µM) it was 0.926; with Mel-DCC-11-R (vemurafenib co-treatment 8 µM), 0.889.
Turning to `CS(=O)(=O)c1ccc(C2=C(c3ccccc3)C(=O)OC2)cc1` [Rofecoxib], the figures for the cell viability in the experiment on NHEM-hTERT, in the experiment with Mel-DCC-11-R (vemurafenib co-treatment 0 µM) and with Mel-DCC-11-R (vemurafenib co-treatment 8 µM) were 0.925, 0.862 and 0.825, respectively.
As for `CC1(C)CCC(CN2CCN(c3ccc(C(=O)NS(=O)(=O)c4ccc(NCC5CCOCC5)c([N+](=O)[O-])c4)c(Oc4cnc5[nH]ccc5c4)c3)CC2)=C(c2ccc(Cl)cc2)C1`, the cell viability in the experiment on NHEM-hTERT is 0.502; in the experiment on Mel-DCC-11-R (vemurafenib co-treatment 0 µM), 1.04; with Mel-DCC-11-R (vemurafenib co-treatment 8 µM), 1.23.
Consider `Nc1cccc2c1C(=O)N(C1CCC(=O)NC1=O)C2=O` (configuration not stated) [Pomalidomide], for which the cell viability is 1.15 with NHEM-hTERT, 1 with Mel-DCC-11-R (vemurafenib co-treatment 0 µM) and 1.25 in the experiment with Mel-DCC-11-R (vemurafenib co-treatment 8 µM).
For `COc1cccc2c1C(=O)c1c(O)c3c(c(O)c1C2=O)C[C@@](O)(C(=O)CO)C[C@@H]3O[C@H]1C[C@H](N)[C@H](O[C@H]2CCCCO2)[C@H](C)O1` [Pirarubicin], the cell viability in the experiment with NHEM-hTERT is 0.839; with Mel-DCC-11-R (vemurafenib co-treatment 0 µM), 0.233 (active); with Mel-DCC-11-R (vemurafenib co-treatment 8 µM) it was 0.0504 (active).
`COc1cc2c(Nc3ccc(Br)cc3F)ncnc2cc1OCC1CCN(C)CC1` [Vandetanib]: the results for the cell viability in the experiment with NHEM-hTERT, with Mel-DCC-11-R (vemurafenib co-treatment 0 µM) and in the experiment with Mel-DCC-11-R (vemurafenib co-treatment 8 µM) were 1.02, 1.29 and 1.01, respectively.
As for `COC(=O)c1cc(OC)c2c(c1-c1c(CO)cc(OC)c3c1OCO3)OCO2` [Bicyclol], the figures for the cell viability in the experiment with NHEM-hTERT, in the experiment on Mel-DCC-11-R (vemurafenib co-treatment 0 µM) and in the experiment with Mel-DCC-11-R (vemurafenib co-treatment 8 µM) were 1.12, 0.998 and 1.1, respectively.
Turning to `COc1cc2nccc(Oc3ccc(NC(=O)C4(C(=O)Nc5ccc(F)cc5)CC4)cc3)c2cc1OC.O=C(O)C[C@H](O)C(=O)O`, the cell viability is 0.932 in the experiment on NHEM-hTERT, 1.05 with Mel-DCC-11-R (vemurafenib co-treatment 0 µM) and 0.365 (active) in the experiment on Mel-DCC-11-R (vemurafenib co-treatment 8 µM).
For `CCN(CC)CCOc1ccc2c(c1)C(=O)c1cc(OCCN(CC)CC)ccc1-2.Cl.Cl` [Tilorone dihydrochloride], in that order: 1.15, 0.883 and 1.15.
In the case of `O=C(/C=C/c1cccc(S(=O)(=O)Nc2ccccc2)c1)NO` [Belinostat], the cell viability was 0.737 with NHEM-hTERT, 0.839 with Mel-DCC-11-R (vemurafenib co-treatment 0 µM) and 0.659 (active) with Mel-DCC-11-R (vemurafenib co-treatment 8 µM).
In the case of `Cc1c(C)c2c(c(C)c1O)CCC(C)(COc1ccc(CC3SC(=O)NC3=O)cc1)O2` (configuration not stated) [Troglitazone], the cell viability in the experiment with NHEM-hTERT is 1.05; in the experiment on Mel-DCC-11-R (vemurafenib co-treatment 0 µM), 1.01; with Mel-DCC-11-R (vemurafenib co-treatment 8 µM) it was 1.12.
For `COc1ccc2cc3[n+](cc2c1OC)CCc1cc2c(cc1-3)OCO2` [Berberine], in that order: 1.1, 1.05 and 0.918.
For `Nc1ncnc2c1ncn2[C@@H]1O[C@H](CO)[C@@H](O)[C@@H]1O` [Vidarabine], in that order: 1.02, 1.11 and 1.1.
Take `CC(C)(C)c1nc(-c2cccc(NS(=O)(=O)c3c(F)cccc3F)c2F)c(-c2ccnc(N)n2)s1` [Dabrafenib]: the cell viability in the experiment on NHEM-hTERT is 0.976; with Mel-DCC-11-R (vemurafenib co-treatment 0 µM), 1.03; with Mel-DCC-11-R (vemurafenib co-treatment 8 µM), 0.894.

(Values after the supplement of paper PMC12808144.)
